# Laboratory results as given in PubChem BioAssay (NCI).
# Compounds without any hit were thinned out: in the full panel of roughly 83,000, 20% have a hit.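 Single-concentration screen, 48 h exposure, 96-well plates. Endpoint: percent growth. Below 10 = active.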 A number with no mark means an inactive call. Active and inactive are the calls of the source.
# Tested on: UACC-62 melanoma
# Assay: NCI-60 one-dose screen, 48 h (100 = growth as untreated, 0 = no growth, -100 = all killed)
# Settings: 10 µM unless noted
row,SMILES,growth
1,CC(=O)N/C(=C1/OC(C(O)C(O)C(O)CO)CN1C)[P+](c1ccccc1)(c1ccccc1)c1ccccc1 (stereo not drawn),98.6%
2,COc1ccc(/C=C/C(=O)c2ccc(Nc3nc(Nc4ccc(F)cc4)nc(Nc4ccc(Cl)cc4)n3)cc2)cc1,105%
3,COc1ccc(C2=NN(C(=O)c3cc(OC)c(OC)c(OC)c3)C(c3ccc(N(C)C)cc3)C2)cc1 (stereo not drawn),15.6%
4,O=C1NC(=C(Cl)Cl)/C(=N/S(=O)(=O)NCCc2c[nH]c3ccccc23)N1,61.2%
5,COc1ccc(C/C(C)=C(\c2ccc(O)cc2)c2ccc(OCCN3CCCC3)cc2)cc1,102%
6,CCOC(=O)NN1CC(O)=C(c2nc(-c3ccc(Br)cc3)cs2)C1=N,110%
7,COC(=O)/C(CCC=C(C)C)=C1\[C@@H](OC(C)=O)C[C@@]2(C)[C@H]1CC(=O)[C@H]1[C@@]3(C)CCC(N4CCCC4)[C@@H](C)[C@@H]3CC[C@@]12C (stereo partly drawn),97.6%
8,Nc1c(C(=O)Nc2ccccn2)sc2nc3c(cc12)C(O)CCC3 (stereo not drawn),18.7%
9,COc1ccc2nc3cc(Cl)ccc3c(NCCN)c2c1,-71.2% (active)
10,Cc1cc2nc3c4ccccc4n(CCN(C)C)c3nc2cc1C,36.2%
11,Cc1ccc(C)n1/C=C/n1c(C)ccc1C,98.8%
12,Cc1c2ccccc2nc2c1ccc1cccnc12,94.6%
13,CN1CCN(Cc2ccc(NC(=O)c3cncc(C#Cc4cncc5ncccc45)c3)cc2C(F)(F)F)CC1,5.7% (active)
14,CCNC(=O)Oc1ccc(/C(=C(/C)Cc2ccc(OC)cc2)c2ccc(OCCN3CCCCCC3)cc2)cc1,73.2%
15,NC(CSC(c1ccccc1)(c1ccccc1)c1ccc2c(c1)OCO2)C(=O)O (stereo not drawn),25.4%
16,Cn1ccnc1C(=O)/C=C/c1ccc(C(=O)Nc2ccc(F)cc2)cc1,35.6%
17,C=CCn1c(SCC(=O)Nc2ccc(C(=O)/C=C/c3ccc(OC)cc3)cc2)nnc1-c1ccccc1,74.5%
18,COc1ccccc1NC(=O)c1ccc(/C=C/C(=O)c2nccn2C)cc1,-60.6% (active)
19,CCC/C(=N\NC(N)=O)C(OC)OC,100%
20,O=C1c2cccnc2C(=O)c2c1c(C(=O)OCCCN1CCCCC1)c1ccccn21,-51.2% (active)

row,SMILES,growth
1,O=C1CC2C=CCN2C=C1NC(=O)C1CCCCC1 (stereo not drawn),108%
2,O=C(Nc1ccccc1)c1sc(-c2ccccc2)cc1O,67%
3,O=C1/C(=C/c2cccc([N+](=O)[O-])c2)COc2ccc(O)cc21,59.4%
4,COc1cc2c3c(c1O)-c1ccccc1[C@@H]1OC(=O)N(CC2)[C@H]31,90.1%
5,COC(c1ccc2ccccc2c1)C(C)C(F)F (stereo not drawn),93.4%
6,Nc1ncnc2c1c(-c1ccc(Oc3ccccc3)cc1)nn2CC1SSCC1O (stereo not drawn),-76.1% (active)
7,C/C(=C(\c1ccc(OCCN2CCCCCC2)cc1)c1ccc(OC(=O)Cc2ccccc2)cc1)c1ccc(Cl)cc1,-5.48% (active)
8,Cc1cc2oc(=O)cc(CP(=O)(O)O)c2cc1O,90.7%
9,CCOC(=O)n1cc(-c2nonc2-c2cn(C)c3ccccc23)c2ccccc21,30.6%
10,Cc1cc(C)cc(Nc2ccc([N+](=O)[O-])c(NCCN3CCOCC3)n2)c1,36.6%
11,COc1ccccc1-n1c(-c2cc(O)ccc2C)cn2c3c(=O)[nH]c(=O)n(C)c3nc12,77.8%
12,O=c1oc2c(cnc3ccccc32)cc1-c1cccs1,101%
13,CCCCCCCCCCCCCCCCCCOc1ccccc1CC(=O)OCC[N+]1(C)CCOCC1,60.8%
14,COc1cc(C#Cc2ccc(=O)oc2C#Cc2ccccc2)cc(OC)c1OC,80.3%
15,CCC(C)Nc1ccc(NC(C)CC)cc1 (stereo not drawn),87.1%
16,C#CCn1cnc2c(Nc3cccc(NC(=O)CCl)c3)ncnc21,19.7%
17,CC[C@H](CC[C@@H](C)[C@H]1CC[C@H]2[C@@H]3CC[C@@H]4CC(=O)/C(=C\c5ccncc5)C[C@]4(C)[C@H]3CC[C@]12C)C(C)C,94.5%
18,COc1ccc2nc3ccccc3c(NCc3ccc(F)cc3)c2c1,39.1%
19,COc1ccc(Cl)cc1Nc1nc(C(F)(F)F)ccc1C(=O)N/N=C/c1ccccc1Cl,8.19% (active)

# Tested on: LOX IMVI melanoma
# Assay: as above
# Settings: 10 µM unless noted
row,SMILES,growth
1,CC(=O)N/C(=C1/OC(C(O)C(O)C(O)CO)CN1C)[P+](c1ccccc1)(c1ccccc1)c1ccccc1 (stereo not drawn),98.2%
2,COc1ccc(/C=C/C(=O)c2ccc(Nc3nc(Nc4ccc(F)cc4)nc(Nc4ccc(Cl)cc4)n3)cc2)cc1,102%
3,COc1ccc(C2=NN(C(=O)c3cc(OC)c(OC)c(OC)c3)C(c3ccc(N(C)C)cc3)C2)cc1 (stereo not drawn),28.9%
4,O=C1NC(=C(Cl)Cl)/C(=N/S(=O)(=O)NCCc2c[nH]c3ccccc23)N1,29.8%
5,COc1ccc(C/C(C)=C(\c2ccc(O)cc2)c2ccc(OCCN3CCCC3)cc2)cc1,98.3%
6,CCOC(=O)NN1CC(O)=C(c2nc(-c3ccc(Br)cc3)cs2)C1=N,106%
7,COC(=O)/C(CCC=C(C)C)=C1\[C@@H](OC(C)=O)C[C@@]2(C)[C@H]1CC(=O)[C@H]1[C@@]3(C)CCC(N4CCCC4)[C@@H](C)[C@@H]3CC[C@@]12C (stereo partly drawn),101%
8,Nc1c(C(=O)Nc2ccccn2)sc2nc3c(cc12)C(O)CCC3 (stereo not drawn),36.6%
9,COc1ccc2nc3cc(Cl)ccc3c(NCCN)c2c1,-86.4% (active)
10,Cc1cc2nc3c4ccccc4n(CCN(C)C)c3nc2cc1C,-63.2% (active)
11,Cc1ccc(C)n1/C=C/n1c(C)ccc1C,105%
12,Cc1c2ccccc2nc2c1ccc1cccnc12,105%
13,CN1CCN(Cc2ccc(NC(=O)c3cncc(C#Cc4cncc5ncccc45)c3)cc2C(F)(F)F)CC1,-85.7% (active)
14,CCNC(=O)Oc1ccc(/C(=C(/C)Cc2ccc(OC)cc2)c2ccc(OCCN3CCCCCC3)cc2)cc1,-22% (active)
15,NC(CSC(c1ccccc1)(c1ccccc1)c1ccc2c(c1)OCO2)C(=O)O (stereo not drawn),28.5%
16,Cn1ccnc1C(=O)/C=C/c1ccc(C(=O)Nc2ccc(F)cc2)cc1,-59.7% (active)
17,C=CCn1c(SCC(=O)Nc2ccc(C(=O)/C=C/c3ccc(OC)cc3)cc2)nnc1-c1ccccc1,87.2%
18,COc1ccccc1NC(=O)c1ccc(/C=C/C(=O)c2nccn2C)cc1,-82.5% (active)
19,CCC/C(=N\NC(N)=O)C(OC)OC,84.4%
20,O=C1c2cccnc2C(=O)c2c1c(C(=O)OCCCN1CCCCC1)c1ccccn21,-67.2% (active)

row,SMILES,growth
1,O=C1CC2C=CCN2C=C1NC(=O)C1CCCCC1 (stereo not drawn),96.9%
2,O=C(Nc1ccccc1)c1sc(-c2ccccc2)cc1O,109%
3,O=C1/C(=C/c2cccc([N+](=O)[O-])c2)COc2ccc(O)cc21,-80.6% (active)
4,COc1cc2c3c(c1O)-c1ccccc1[C@@H]1OC(=O)N(CC2)[C@H]31,99.1%
5,COC(c1ccc2ccccc2c1)C(C)C(F)F (stereo not drawn),101%
6,Nc1ncnc2c1c(-c1ccc(Oc3ccccc3)cc1)nn2CC1SSCC1O (stereo not drawn),19.2%
7,C/C(=C(\c1ccc(OCCN2CCCCCC2)cc1)c1ccc(OC(=O)Cc2ccccc2)cc1)c1ccc(Cl)cc1,-94.5% (active)
8,Cc1cc2oc(=O)cc(CP(=O)(O)O)c2cc1O,98.7%
9,CCOC(=O)n1cc(-c2nonc2-c2cn(C)c3ccccc23)c2ccccc21,41.7%
10,Cc1cc(C)cc(Nc2ccc([N+](=O)[O-])c(NCCN3CCOCC3)n2)c1,15.7%
11,COc1ccccc1-n1c(-c2cc(O)ccc2C)cn2c3c(=O)[nH]c(=O)n(C)c3nc12,38.9%
12,O=c1oc2c(cnc3ccccc32)cc1-c1cccs1,106%
13,CCCCCCCCCCCCCCCCCCOc1ccccc1CC(=O)OCC[N+]1(C)CCOCC1,55.9%
14,COc1cc(C#Cc2ccc(=O)oc2C#Cc2ccccc2)cc(OC)c1OC,-61% (active)
15,CCC(C)Nc1ccc(NC(C)CC)cc1 (stereo not drawn),74%
16,C#CCn1cnc2c(Nc3cccc(NC(=O)CCl)c3)ncnc21,24%
17,CC[C@H](CC[C@@H](C)[C@H]1CC[C@H]2[C@@H]3CC[C@@H]4CC(=O)/C(=C\c5ccncc5)C[C@]4(C)[C@H]3CC[C@]12C)C(C)C,95.7%
18,COc1ccc2nc3ccccc3c(NCc3ccc(F)cc3)c2c1,-66.7% (active)
19,COc1ccc(Cl)cc1Nc1nc(C(F)(F)F)ccc1C(=O)N/N=C/c1ccccc1Cl,-13.6% (active)
